The values below come from PubChem BioAssay AID652065 (The Scripps Research Institute Molecular Screening Center, 2013).

In all, about 4,300 compounds went through this assay and about 3,000 (70%) were called active.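 Rule for the calls: active = inhibition above a per-plate cutoff, the mean inhibition of sample wells plus 3 SD (cut at about 35% in these data); inactive = the rest.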 The set was probably picked from earlier hits. A selection follows.

A short description of this experiment: small molecules binding CAG repeat RNA – biochemical, fluorescence, confirmation (AID 652065).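 Note: loss of TO-PRO-1 fluorescence as compound displaces dye from 1x1 AA loop RNA; 0% = DMSO only wells and 100% = 100 µM mitoxantrone.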 The settings on record: r(CAG) RNA repeat, TO-PRO-1 dye displacement fluorescence; at 3 µM; active compounds read high.
For `COc1ccc(C(=O)/C=C/c2ccc(-c3ccccc3)cc2)cc1CSCC(=O)O`, the inhibition was 85.1% (active).

As to `Cc1ccc(C(=O)/C=C/Nc2ccc(S(=O)(=O)Nc3onc(C)c3C)cc2)cc1`, the inhibition was 62.5% (active).

On to `Cc1cc(Br)cn2c(Cc3cccc(F)c3)c(-c3cccc(Br)c3)nc12`, for which the inhibition is 4.39% (inactive).

On to `Cn1c2ccccc2c2cc(/C=C(\NC(=O)c3ccccc3)C(=O)NCC(=O)O)ccc21`, for which the inhibition was 39.8% (active).

With `COc1cccc(-c2coc3cc4oc(=O)c(CC(=O)O)c(C)c4cc23)c1`, the inhibition was 42.7% (active).

In the case of `Nc1[nH]c(=S)nc2nc(-c3ccccc3)c(-c3ccccc3)nc12`, the inhibition was 15.6% (inactive).

For the compound `O=C(Nc1ccc(S(=O)(=O)Nc2nccs2)cc1)c1cc(-c2ccncc2)nc2ccccc12`, the inhibition is 65.2% (active).

As for `O=C(O)CCn1cc(/C=C/C(=O)c2ccc(Cl)cc2)c(-c2cccc(Br)c2)n1`, the inhibition was 86.2% (active).

On to `CCOc1ccc(C(=O)Nc2ccc(S(=O)(=O)Nc3cc(C)on3)cc2)cc1`, for which the inhibition is 23.1% (inactive).

In the case of `CC(C)c1ccc(Nc2nnc(SCC(=O)c3nnc(-c4ccccc4)o3)s2)cc1`, the inhibition was 56.2% (active).

Turning to `COc1ccc(S(=O)(=O)NCCc2c[nH]c3ccccc23)cc1OC`, the inhibition is 0.91% (inactive).

Consider `Cc1ccc(C(C)C)c(OCCSc2nc3ccccc3n2CC(=O)O)c1`, for which the inhibition was 50.3% (active).

Take `COc1ccc(NS(=O)(=O)c2cc(C(=O)Nc3ccccc3C(=O)O)ccc2C)cc1`: the inhibition was 52% (active).

Take `CC1(C(=O)NS(=O)(=O)c2ccc3ccccc3c2)CCN1C(=O)C1(c2ccc(Cl)cc2)CCC1` (centres undefined): the inhibition was 72% (active).

`CCn1cc(C(=O)NCC2COc3ccccc3O2)c2cc(OC)c(OC)cc2c1=O` (centres undefined): the inhibition was 3.06% (inactive).

As for `Cc1cccc(OCC(=O)Nc2ccc(C(=O)O)cc2NC(=O)COc2cccc(C)c2)c1`, the inhibition is 44.8% (active).

As to `COc1ccc(OC)c(NC(=O)CSc2nc(-c3ccccc3)cc(=O)[nH]2)c1`, the inhibition is 24.5% (inactive).

On to `Cc1sc2nc(SCC(=O)c3ccc(O)c(O)c3)n(Cc3ccco3)c(=O)c2c1C`, for which the inhibition is 64.2% (active).

`CO/N=C(\C(=O)N[C@@H]1C(=O)N2C(C(=O)O)=C(COC(C)=O)CS[C@H]12)c1csc(N)n1` (stereo in doubt): the inhibition is 48.1% (active).

As to `O=C1Oc2ccccc2C(=O)/C1=C/c1ccccc1O`, the inhibition is 39% (active).

Regarding `O=C(N/N=C/c1c(Cl)[nH]c2ccccc12)c1sc2ccccc2c1Cl`, the inhibition is 22.9% (inactive).

Consider `Cc1ccc(SC(CC(=O)c2ccc(C(C)(C)C)cc2)C(=O)O)cc1` (centres undefined), for which the inhibition is 44.7% (active).

Turning to `CC(=O)Nc1ccc(-c2csc(NC(=O)Nc3ccccc3)n2)cc1`, the inhibition is 23.1% (inactive).

In the case of `COCCNC(=O)Nc1ccc2nc(-c3ccco3)c(-c3ccco3)nc2c1`, the inhibition was 61.6% (active).

On to `Cc1sc(NC(=O)c2ccc3ncsc3c2)c(C(N)=O)c1C`, for which the inhibition was 18.1% (inactive).

`COc1ccc(/C=C/C(=O)c2ccc(NS(=O)(=O)c3ccc(C)cc3)cc2)cc1O`: the inhibition was 54.9% (active).

Take `Cc1cc(NS(=O)(=O)c2ccc(NC(=O)CSc3nnc(-c4ccc(C(C)(C)C)cc4)n3Cc3ccco3)cc2)nc(C)n1`: the inhibition was 23.6% (inactive).

Turning to `CCOc1cc(C)ccc1OCc1nnc(SCC(=O)Nc2cccc(C(=O)O)c2)n1-c1ccccc1`, the inhibition was 41.2% (active).

In the case of `CCCCCCC(=O)Nc1nc(C)c(-c2csc(Nc3cc(Cl)ccc3OC)n2)s1`, the inhibition is 21.8% (inactive).

`C[C@H]([C@@H](O)[C@@H](O)[C@@H](C)C(C)(C)C)[C@H]1CC[C@H]2C3CC[C@H]4C[C@H](OS(=O)(=O)O)[C@@H](OS(=O)(=O)O)C[C@]4(C)[C@H]3CC[C@]12C` (some centres undefined): the inhibition is 87.8% (active).

Regarding `Cc1ccc(Cn2c(SCC(=O)N/N=C/c3ccccc3OCC(=O)O)nc3ccccc32)cc1`, the inhibition was 65.5% (active).

For `N#Cc1c(-c2ccccc2)nc(SCc2cccc(C(F)(F)F)c2)[nH]c1=O`, the inhibition is 80.3% (active).

As for `O=C(Nc1cccc(Cl)c1)Nc1ccccc1NS(=O)(=O)c1cccs1`, the inhibition is 34.4% (inactive).

Regarding `O=c1oc(-c2ccccc2NS(=O)(=O)c2ccc(Cl)cc2)nc2ccccc12`, the inhibition is 17.2% (inactive).

As for `Cc1cc(F)ccc1S(=O)(=O)Nc1ncnc2scc(-c3ccc(F)cc3)c12`, the inhibition was 70.8% (active).

Turning to `Cc1ccccc1-n1c(SCC(=O)Nc2cccc3ccccc23)nc(O)cc1=O`, the inhibition is 14.2% (inactive).

`Cc1ccc2cc(/C=N/Nc3ccc(C(=O)O)cc3)c(Cl)nc2c1`: the inhibition is 46.6% (active).

On to `Cc1cc(C)cc(Oc2c(C(F)(F)F)oc3cc(OCC(=O)O)ccc3c2=O)c1`, for which the inhibition is 27.1% (inactive).

With `O=C(COc1ccccc1Cl)Nc1ccc(C(=O)c2ccc(C(=O)O)cc2)cc1`, the inhibition is 27.3% (inactive).

In the case of `CSc1nnc(NC(=O)c2nc(S(=O)(=O)Cc3ccc(C)cc3)ncc2Cl)s1`, the inhibition was 37.4% (active).

With `COc1ccc(Br)cc1/C=N/Nc1ccc(S(=O)(=O)Nc2ccccc2C(=O)O)cc1[N+](=O)[O-]`, the inhibition was 93.4% (active).

With `CC(Oc1ccc2c(-c3ccccc3)cc(=O)oc2c1)C(=O)NC(Cc1c[nH]c2ccccc12)C(=O)O` (centres undefined), the inhibition is 62.4% (active).

Regarding `Cc1ccc(Sc2cc(C(=O)c3ccccc3C(=O)O)ccc2[N+](=O)[O-])cc1`, the inhibition is 68.5% (active).

In the case of `COc1ccc(C(CNC(=O)c2cccc(S(=O)(=O)Nc3ccccc3Cl)c2)N2CCOCC2)cc1` (centres undefined), the inhibition is 63.9% (active).

As to `Cc1ccc(S(=O)(=O)Nc2nc3ccccc3s2)cc1[N+](=O)[O-]`, the inhibition is 29.7% (inactive).

Take `CC(=O)N(c1ccc2oc(=O)sc2c1)S(=O)(=O)c1ccc(C)cc1`: the inhibition is 5.58% (inactive).

With `O=C1/C(=C/c2ccc(F)cc2)SC(=S)N1NS(=O)(=O)c1ccccc1`, the inhibition was 53.6% (active).

Regarding `CC1(C(=O)NS(=O)(=O)c2ccccc2)CCN1C(=O)Cc1ccc(-c2ccccc2)cc1` (centres undefined), the inhibition was 34.1% (inactive).

As for `Cc1cc(NS(=O)(=O)c2ccc(NC(=O)CSc3nnc(SCc4ccc(F)cc4)s3)cc2)nc(C)n1`, the inhibition was 45% (active).

Turning to `COc1ccc(S(=O)(=O)NC(=O)C2(C)CCN2C(=O)c2ccccc2CCc2ccccc2)cc1` (centres undefined), the inhibition was 34% (inactive).

As for `CCOC(=O)c1c(NC(=O)C2CC=CCC2C(=O)O)sc(C)c1CC` (centres undefined), the inhibition is 37.1% (active).

As for `O=C(O)c1ccccc1/C=N/Nc1ccc(S(=O)(=O)Nc2ccc(Cl)cc2)cc1[N+](=O)[O-]`, the inhibition was 63.4% (active).

Regarding `CCc1ccc(N2CC(C(=O)Nc3ccc(S(=O)(=O)Nc4nccs4)cc3)CC2=O)cc1` (centres undefined), the inhibition was 42% (active).

In the case of `COc1ccc(Cc2nnc(SCC(=O)Nc3ccc(C)c(Cl)c3)[nH]c2=O)cc1`, the inhibition was 62.5% (active).

In the case of `CC(=O)Nc1ccc(S(=O)(=O)Nc2nc(-c3ccc(C(C)(C)C)cc3)cs2)cc1`, the inhibition was 67.6% (active).

`Cc1ccc(/C=C/C(=O)Nc2ccc([N+](=O)[O-])c(NC(=O)/C=C/c3ccc(C)o3)c2)o1`: the inhibition was 47.7% (active).

Take `Cc1c(C)c2c(OCC(=O)N[C@@H](C(=O)O)c3ccccc3)cc3c(c2oc1=O)CCC(C)(C)O3`: the inhibition is 46.1% (active).

`Clc1ccccc1CSc1nnc(-c2ccco2)c(-c2ccco2)n1`: the inhibition is 59.9% (active).

Take `Cc1ccc(NC(=O)CSc2nc(CSc3ccc(C)cc3)cc(=O)[nH]2)cc1`: the inhibition is 53.5% (active).

In the case of `O=C1CC(c2ccccc2)=NN1c1ccc([N+](=O)[O-])cc1`, the inhibition is 23.7% (inactive).

As to `COc1cc(C2CC(=O)N3CN(Cc4ccccc4)CSC3=C2C#N)ccc1OCc1ccccc1` (centres undefined), the inhibition was 25.8% (inactive).

Regarding `Cc1cc(/C=C2/C(=N)N3C(=NC2=O)SN=C3S(C)(=O)=O)c(C)n1-c1ccccc1`, the inhibition was 81.7% (active).

For `O=C(N/N=C/c1cc(Cl)cc([N+](=O)[O-])c1O)C(O)(c1ccccc1)c1ccccc1`, the inhibition was 52.6% (active).

On to `O=C(COc1ccc([N+](=O)[O-])cc1)Nc1cccc(C(=O)Nc2ccccc2C(=O)O)c1`, for which the inhibition is 62.4% (active).

Consider `CC(Oc1ccc2ccccc2c1)C(=O)NNC(=S)NC(=O)c1ccco1` (centres undefined), for which the inhibition is 42.4% (active).

Take `COC(=O)c1sccc1NC(=O)CSc1ccccc1NS(=O)(=O)c1cc(Cl)ccc1Cl`: the inhibition was 73% (active).

On to `Cc1oc2cc([N+](=O)[O-])c(O)c([N+](=O)[O-])c2c1C(=O)c1ccc(Br)cc1`, for which the inhibition was 50.2% (active).

In the case of `O=C(CCCN1C(=O)/C(=C\c2ccco2)SC1=S)Nc1cccc2ccccc12`, the inhibition is 17% (inactive).

In the case of `Cc1nnc(NC(=O)Nc2ccc(Cl)c(Cl)c2)s1`, the inhibition is 24.5% (inactive).

On to `COc1cc(NC(=O)c2ccccc2NS(=O)(=O)c2ccc(Cl)s2)cc(OC)c1`, for which the inhibition is 82% (active).

With `O=[N+]([O-])c1cc(Br)c(O)c(/C=N/Nc2nc3ccccc3s2)c1`, the inhibition is 94.7% (active).

As to `CCc1nnc(NS(=O)(=O)c2ccc(NC(=O)c3cccc(OC(F)(F)C(F)F)c3)cc2)s1`, the inhibition was 56.7% (active).

As to `CCC(C)Cn1c(O)cc2nn(-c3nc4ccccc4s3)c(=O)c-2c1C` (centres undefined), the inhibition is 63.4% (active).

Consider `Cc1c(CCC(=O)N[C@@H](CC(C)C)C(=O)O)c(=O)oc2c(C)c3oc4c(c3cc12)CCCC4`, for which the inhibition was 48.4% (active).

On to `NC(=O)c1c(Nc2nc3c(F)cccc3s2)sc2c1CCCC2`, for which the inhibition is 39.3% (active).

Consider `COc1ccc(S(=O)(=O)/N=C2\C=C(NS(=O)(=O)c3ccccc3)C(=O)c3ccccc32)cc1`, for which the inhibition was 85% (active).

As to `O=C(Nc1ccccc1)Nc1nc2ccccc2s1`, the inhibition was 13.2% (inactive).

Consider `CCc1ccc(OC(C)C(=O)Nc2ccc(S(=O)(=O)Nc3cc(C)on3)cc2)cc1` (centres undefined), for which the inhibition was 26.1% (inactive).

`Cc1ccc(-n2c(SCC(=O)Nc3ccc(S(=O)(=O)Nc4nccs4)cc3)nnc2-c2ccncc2)cc1`: the inhibition was 67.3% (active).

For the compound `COc1ccc(C(N)c2csc(NC(=O)Nc3cccc(C(F)(F)F)c3)n2)cc1` (centres undefined), the inhibition is 25.6% (inactive).

Turning to `CCOC(=O)c1cc2cc(-c3c(C(=O)OCC)oc4cc(O)cc(O)c4c3=O)ccc2o1`, the inhibition is 40.4% (active).

For the compound `COc1cccc(/C=N/Nc2ccc(S(=O)(=O)Nc3ccccc3C(=O)O)cc2[N+](=O)[O-])c1O`, the inhibition was 93.9% (active).

For the compound `CCOC(=O)C1Nc2ccc(C(F)(F)F)cc2C2C=CCC12` (centres undefined), the inhibition was 18.9% (inactive).

As for `COc1ccc2[nH]c3c(C)c4cc[n+](C)cc4c(C)c3c2c1`, the inhibition was 47.5% (active).

By inhibition is commonly meant how much of the control response was suppressed.
